An excerpt weighted towards active compounds, which were near 2.5% of everything screened.
D2 PAM-1 = Beta-Arrestin HTS for Positive Allosteric Modulators of the Human D2 Dopamine Receptor: Potentiators | D(2) dopamine receptor (Homo sapiens), P14416 | DiscoveRx D2 beta-arrestin cells, luminescence, 90 min; 100% = 57 uM dopamine signal | potentiation, % (test concentration not listed) | hit rate 0.23% among 360,000 | AID 624464, 2012; in the data active = potentiation above about 50%; inconclusive = mostly about 30% to 49%
Target sequence (P14416 whole entry, looked up): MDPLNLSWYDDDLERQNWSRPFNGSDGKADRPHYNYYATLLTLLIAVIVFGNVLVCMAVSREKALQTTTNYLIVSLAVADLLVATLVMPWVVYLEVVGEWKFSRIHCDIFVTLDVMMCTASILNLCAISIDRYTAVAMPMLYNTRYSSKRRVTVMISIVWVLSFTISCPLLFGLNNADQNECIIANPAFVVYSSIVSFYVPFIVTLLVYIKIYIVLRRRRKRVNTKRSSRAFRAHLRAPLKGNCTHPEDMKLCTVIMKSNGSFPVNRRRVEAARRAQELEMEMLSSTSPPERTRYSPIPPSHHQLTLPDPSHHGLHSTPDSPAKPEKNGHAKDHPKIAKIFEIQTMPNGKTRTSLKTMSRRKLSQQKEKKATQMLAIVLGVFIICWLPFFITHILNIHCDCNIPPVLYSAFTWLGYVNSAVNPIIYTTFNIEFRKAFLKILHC
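PathHunter beta-arrestin assay in DiscoveRx D2 cells. Compounds were added with an EC20 of dopamine (50 nM final) for 90 min at 37 deg C. Luminescence was read 1 h after detection reagent, with 57 uM dopamine as the EC100 control.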
D2 ag-1 = HTS Assay for Allosteric Agonists of the Human D2 Dopamine Receptor: Primary Screen for Agonists | HEK293 T-REx D2 cells, calcium flux agonist mode | activation, % at 2 µM | AID 485358, 2010 | hit rate 0.53% among 340,000;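 active = activation over 3 SD above normal in the single-dose calcium agonist read, cut at about 30% in these data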; also: 0% is about no effect
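Tetracycline-induced HEK293 T-REx cells with force-coupled D2 receptor, plated overnight at 30 C, loaded with no-wash calcium dye. After a 10 s baseline, compound was pin-added and calcium flux read kinetically for 180 s; calcium rises flagged agonists.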
D2 antag = HTS Assay for Allosteric Antagonists of the Human D2 Dopamine Receptor: Primary Screen for Antagonists; D(2) dopamine receptor (Homo sapiens), P14416; HEK293 TREx D2 cells, calcium flux, dopamine EC80; inhibition, % at 10 µM; hit rate 2% among 340,000; AID 485344, 2010; in the data active = inhibition above about 30%; inactive = below that, where a call was filed; also: 0% is about no effect
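In this primary screen, negative modulation is detected by tracking calcium flux after an EC80 dopamine challenge in inducible HEK293 T-REx D2 cells preexposed to test compound for 180 s.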
Anesthetic bind = qHTS Assay for Identification of Novel General Anesthetics. Ferritin light chain (Equus caballus), P02791. apoferritin/1-aminoanthracene competitive binding, fluorescence. Potency, µM (top dose mostly 77.5 µM), without a hit: top-dose activity change, negative = displacement, actives largely listed as inhibitors. hit rate 0.074% among 350,000; also: potency is read from the fitted curve at half-maximal effect; % is scaled to controls: 0 for no effect and ±100 for the full control effect; nearly all actives have a fitted effect of over 20% in size
Target sequence (P02791 2-175 limits assumed): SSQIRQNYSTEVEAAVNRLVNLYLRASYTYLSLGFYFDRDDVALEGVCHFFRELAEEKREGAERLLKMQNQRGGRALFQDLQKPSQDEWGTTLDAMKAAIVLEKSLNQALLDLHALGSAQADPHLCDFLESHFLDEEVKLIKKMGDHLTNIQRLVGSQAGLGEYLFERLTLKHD
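10 uM apoferritin + 50% sat. 1-AMA, PBS; cpd 10 min RT; Ex380/Em535 endpoint; normalized to free probe vs complex; 4-param Hill fit; propofol titration as pos. ctrl.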
D2 PAM-2 = HTS Assay for Positive Allosteric Modulators of the Human D2 Dopamine Receptor: Primary Screen for Potentiators; HEK293 T-REx D2, calcium flux, EC20 dopamine potentiation; potentiation, % at 10 µM; hit rate 0.34% among 340,000; AID 485347, 2010;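 active = potentiation over 3 SD above the plate norm, cut at about 30% in these data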; also: 0% is about no effect
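Using a no-wash calcium dye in inducible, force-coupled HEK293 Trex cells expressing D2, we tracked fluorescence each second for 180 s after compound, then for 180 s after EC20 dopamine to detect augmented signalling.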
D2 ag-2 = Beta-Arrestin HTS for Positive Allosteric Modulators of the Human D2 Dopamine Receptor: Agonists; DiscoveRx PathHunter D2 beta-arrestin, luminescence, 90 min; 100% = 57 uM dopamine signal; activation, % (test concentration not listed); D(2) dopamine receptor (Homo sapiens), P14416; AID 624465, 2012; hit rate 0.084% among 360,000; in the data active = activation above about 40%; inconclusive = between about 15% and that limit
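DiscoveRx PathHunter D2 beta-arrestin cells (2,100/well) attached overnight, then compound-stimulated 90 min at 37 C in HBSS/10 mM HEPES/0.1% Tween-20 buffer; beta-galactosidase complementation read by luminescence after 1 h at ambient temperature. Dopamine 57 uM final (EC100) as control.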
D3 arrestin ag = qHTS of D3 Dopamine Receptor Agonist: D3 Dopamine Receptor B-arrestin Agonist Confirmatory Assay | Potency, µM (highest dose often 76.9 µM), for inactives: at the highest dose activation, usual class: activators | DiscoveRx D3 beta-arrestin cells, luminescence, 90 min | shares compounds with D2 ag-1 | hit rate 4% among 2,300;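 also: potency is read from the fitted curve at half-maximal effect; 100% = dopamine control response; nearly all actives have a fitted effect of over 70% in size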
D2 ag-3 = qHTS of D3 Dopamine Receptor Agonist: D2 Dopamine Receptor B-arrestin Agonist Counterscreen. shares compounds with D2 ag-1. DiscoveRx PathHunter D2 beta-arrestin, luminescence, 90 min; response scale: percent relative to full dopamine signal. Potency, µM (top dose mostly 76.9 µM), for the others: top-dose activation, most hits filed as activators. hit rate 5.9% among 2,300. AID 720507, 2013; also: potency is read from the fitted curve at half-maximal effect; % of control where 0% means no effect; nearly all actives have a fitted effect of over 70% in size
Starred values were filed as active, the others as inactive; ? = inconclusive; . = no result given; ! = not active in a repeat. Unless noted, calls follow the shape of the dose curve; as a rule, active = well fitted curve in the direction sought with a large enough effect; inconclusive = small, poorly fitted or top-dose-only effect, or another doubt; inactive = no such curve, though single readings can be large; an effect the other way counts as inactive or inconclusive.

SMILES	D2 PAM-1	D2 ag-1	D2 antag	Anesthetic bind	D2 PAM-2	D2 ag-2	D3 arrestin ag	D2 ag-3
O=C(NCc1ccc(Cl)cc1)C1CCN(c2cnccn2)CC1	-2.4	-0.5	3.8	-3.3%	-17.9	-3.2	.	.
CC1(C)CC(=O)C=C(/C=C/c2ccccc2)C1	-14.7	-2.0	-7.2	.	10.1	-3.9	-5.5%	0.5%
Cc1ccc(NC(=O)Cn2nnc(C(=O)NCc3ccco3)c2N)cc1	-11.6	0.1	-12.9	?	1.3	-1.8	.	.
CCOC(=O)c1[nH]c2ccc(Br)cc2c1NC(=O)CCN1CCCC(C)(C)C1	-28.8	60.2*	-3.7	-6.0%	-18.4	-5.9	-12.9%	-2.8%
O=C(c1ccccc1NS(=O)(=O)c1ccc(Br)s1)N1CCOCC1	3.2	-0.7	13.0	11.3%	-8.8	0.3	.	.
CCCn1c2ccccc2c2cnn(CC(=O)NCCCN3CCN(c4ccccc4)CC3)c(=O)c21	-32.4	22.3	87.5*	4.3%	-25.3	-0.4	16.6%	9.0%
Nc1ccc(C(=O)c2cccs2)cc1[N+](=O)[O-]	-14.8	0.0	19.4	?	7.2	-1.6	-3.8%	-5.4%
O=C1CCCC2=C1C(c1ccc(O)c(Br)c1)C1=C(CCCC1=O)N2c1ccccc1	-1.9	-0.1	-13.4	8.8%	8.5	4.2	.	.
COc1ccccc1CN1CCN(C(=O)c2ccco2)CC1	52.8*	80.4*	85.4*	-4.4%	-15.8	66.9*	?	10µM*
CC(C)N1CCN(Cc2ccccc2-c2ccco2)CC1CCO (stereo unspecified)	-1.0	-1.5	-11.9	-13.5%	4.6	-1.5	.	.
COc1cc(-c2noc(C)c2C#CC2(O)CCCCC2)cc(OC)c1OC	-7.3	71.7*	-18.1	-16.5%	-16.6	4.6	0.0%	2.9%
CC(NC(=O)C(=O)N1CCOCC1)C(c1cccs1)N1CCN(c2ccccc2)CC1 (stereo unspecified)	-6.6	44.3*	-5.1	-6.7%	-14.8	0.0	-0.5%	6.2%
CC(=O)c1cc2c(cc1NC(=O)C1CN(C(C)=O)c3ccccc3O1)OCO2 (stereo unspecified)	-10.3	.	.	.	.	-4.8	.	.
CC(C)(C)SCCNC(=O)c1ccc(CN2CCc3ccccc3C2)cc1	-13.3	33.7*	9.9	-11.5%	-18.6	0.9	-20.5%	3.1%
O=S(=O)(c1ccc2nc(COc3ccc(Cl)cc3Cl)[nH]c2c1)N1CCOCC1	-10.8	0.3	38.3*	?	0.8	1.1	6.0%	3.9%
COc1ccc(NC(=O)CCCN2C(=O)COc3ccc(C)cc32)cc1OC	.	-1.4	.	-2.6%	20.1	.	.	.
COc1ccc2oc(=O)c(/C(C)=N/NC(=O)c3ccncc3)cc2c1	-8.4	-0.3	6.1	259.3%	11.0	-3.8	.	.
Cc1cccc(NC(=O)C[n+]2cccc(C)c2)c1	-10.2	1.2	5.5	-10.4%	-3.6	-3.2	.	.
O=C(c1cccs1)N1CCN(Cc2ccccc2)CC1	24.2	74.8*	63.9*	-9.9%	-26.2	40.7*	?	?
C/C(=N\Nc1ccc(Cl)cc1)c1ccncc1	-5.6	-0.6	-4.3	-4.5%	5.3	-6.9	.	.
N#C/C(=C/c1ccc(N2CCOCC2)o1)C(=O)NC1CCCCC1	-17.1	17.7	5.0	-16.5%	4.7	-19.2	.	.
CC1CCCCN1Cc1ccc(-c2nnn(CC(=O)NC3CCCCC3)n2)cc1 (stereo unspecified)	-1.5	49.6*	-14.0	-2.9%	-19.2	-0.7	-8.6%	-6.2%
Cc1ccc(NC(=O)C[n+]2cc(-c3ccccc3)n3c2CCC3)cc1	-12.3	70.8*	56.1*	-12.9%	-29.7	-1.5	-9.6%	1.5%
O=C(c1cc(-c2ccco2)on1)N1CCN(c2ccccc2)CC1	-3.8	45.3*	0.3	-10.4%	-14.0	-0.2	-5.5%	-0.4%
CN(Cc1ccccc1)C(=O)c1cccc(NC(=O)Cc2cccc(NC(=O)C3CCN(C(=O)c4ccccc4)CC3)c2)c1	-2.0	.	.	.	.	-0.6	.	.
